Assay [1] can be described thus: TOX21_p53_BLA_p2_viability: Viability Assessment in the Tox21 HCT-116 p53 Agonism Beta-lactamase Assay, Phase 2 (AID 2283591).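 Note: actives lower the ATP signal meaning cytotoxicity.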 Put shortly:
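HCT116 p53-bla cells, 4000/well, dosed after 5 h plating (217-fold dilution of DMSO stocks) and incubated 16 h at 37C. Viability taken as cellular ATP by CellTiter-Glo luminescence after 30 min RT; signal loss marks cytotoxicity.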

Assay [2] deals with Cellular tumor antigen p53 (Homo sapiens) (UniProt P04637). Briefly: TOX21_p53_BLA_p2_ratio: Tox21 HCT-116 p53 Agonism Beta-lactamase Assay, Ratio, Phase 2 (AID 2283592). Put shortly: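 An inducible beta-lactamase reporter in HCT116 cells signals p53 pathway activation. After 16 h chemical exposure at 37C, cells load CCF4-AM substrate for 2 h at room temperature; activity is the cleaved/uncleaved emission ratio relative to DMSO.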
Chain of Cellular tumor antigen p53 (Homo sapiens) (P04637 whole entry, looked up): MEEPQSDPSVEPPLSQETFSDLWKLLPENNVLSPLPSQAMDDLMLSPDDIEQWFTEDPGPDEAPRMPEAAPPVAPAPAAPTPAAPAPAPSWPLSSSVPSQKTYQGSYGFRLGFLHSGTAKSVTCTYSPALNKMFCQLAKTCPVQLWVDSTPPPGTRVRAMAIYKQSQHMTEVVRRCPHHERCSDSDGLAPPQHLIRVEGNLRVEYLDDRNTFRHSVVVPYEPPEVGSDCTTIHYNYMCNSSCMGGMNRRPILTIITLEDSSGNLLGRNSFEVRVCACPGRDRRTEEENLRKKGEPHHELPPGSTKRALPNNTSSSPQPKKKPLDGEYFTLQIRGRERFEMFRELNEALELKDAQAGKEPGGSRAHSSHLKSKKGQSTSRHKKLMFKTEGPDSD

Assay [3] is described as follows: TOX21_p53_BLA_p3_viability: Viability Assessment in the Tox21 HCT-116 p53 Agonism Beta-lactamase Assay, Phase 3 (AID 2283593).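 Note: cells exposed to compound for 16 h before reading.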 Summed up:
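HCT116 cells, 4000/well, dosed 5 h after plating by pin transfer (217-fold dilution from DMSO stock) and incubated 16 h at 37C, 5% CO2. Viability read as ATP luminescence with CellTiter-Glo after 30 min at room temperature.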

Assay [4] has as its target Cellular tumor antigen p53 (Homo sapiens) (UniProt P04637). In words: TOX21_p53_BLA_p3_ratio: Tox21 HCT-116 p53 Agonism Beta-lactamase Assay, Ratio, Phase 3 (AID 2283596). Put shortly:
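HCT116 p53-bla cells (4000/well) given compound in DMSO (217-fold dilution) after 5 h, incubated 16 h at 37C. CCF4-AM substrate 2 h at room temperature; 460/530 nm emission ratio, gain fitted against DMSO.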

Assay [5] in a line: TOX21_p53_BLA_p4_viability: Viability Assessment in the Tox21 HCT-116 p53 Agonism Beta-lactamase Assay, Phase 4 (AID 2283597).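 Note: hits lower the luminescence signal meaning cytotoxicity.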 Put shortly: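 Compound exposure of HCT116 cells lasts 16 h at 37C, 5% CO2, with DMSO stocks diluted 217-fold. Cellular ATP is then quantified by CellTiter-Glo luminescence after 30 min at room temperature.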
Assay [6] has as its target Cellular tumor antigen p53 (Homo sapiens) (UniProt P04637). In words: TOX21_p53_BLA_p4_ratio: Tox21 HCT-116 p53 Agonism Beta-lactamase Assay, Ratio, Phase 4 (AID 2283601). Summed up:
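HCT-116 p53 beta-lactamase reporter cells (4000/well) preincubated 5 h, then compound (217-fold dilution of DMSO stock) for 16 h at 37C. CCF4-AM substrate added 2 h at room temperature; 460/530 nm emission ratio fitted upward versus DMSO.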

Assay [7] shares this target. Briefly: TOX21_p53_BLA_p5_ratio: Tox21 HCT-116 p53 Agonism Beta-lactamase Assay, Ratio, Phase 5 (AID 2283599). Put shortly: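 HCT-116 p53-bla cells (4000/well) plated 5 h, dosed with compound (217-fold DMSO dilution) for 16 h at 37 C; CCF4-AM substrate 2 h at room temperature. Activity is the 460/530 nm emission ratio (405 nm excitation), fitted in gain-of-signal direction versus DMSO.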

Assay [8] in a line: TOX21_p53_BLA_p5_viability: Viability Assessment in the Tox21 HCT-116 p53 Agonism Beta-lactamase Assay, Phase 5 (AID 2283600). Put shortly:
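Counter-readout for cytotoxicity: ATP-dependent luminescence from CellTiter-Glo, read in the beta-lactamase wells after 30 min at RT, following a 16 h compound exposure at 37C.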

Assay [9] has as its system Brachyury (BRA) Protein Expression, Deisenroth Lab, TBXT (gene 6862). In words: CCTE_Deisenroth_DEVTOX-GLR_legacy_Bra: (Legacy) CCTE's DevTox GLR-Endo Assay Evaluation of Brachyury (BRA) Protein Expression, Deisenroth Lab (AID 2284329; active = hit-call score of the fitted dose curve at least 0.9, where 1 is the maximum; inactive = score below 0.9). Summed up:
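RUES2-GLR human pluripotent cells are differentiated for 48 h and receive two chemical exposures 24 h apart, at 10 concentrations from 1 nM to 200 uM. Cells are fixed, nuclei stained and imaged. Bra+ cells are those with mean Bra intensity over 5x BMAD above the pluripotent control median, expressed as a percentage of cell count, after subtracting the 0.2% DMSO control median.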

Assay [10] is described as follows: CCTE_Deisenroth_DEVTOX-GLR_legacy_CellCount: (Legacy) Viability Assessment in CCTE's DevTox GLR-Endo Assay, Deisenroth Lab (AID 2284331; active = hit-call score of the fitted dose curve at least 0.9, where 1 is the maximum; inactive = score below 0.9). As to conditions: actives raise or lower the signal. Put shortly: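 RUES2-GLR human pluripotent cells were seeded 24 h, then differentiated 48 h with two compound doses at 24 h intervals (10-point, 1 nM - 200 uM). Fixed nuclei were imaged and counted; bidirectional fitting versus 0.2% DMSO.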

Assay [11] relates to Brachyury (BRA) Protein Expression, TBXT (gene 6862). In words: CCTE_Deisenroth_DEVTOX-GLR_Endo_BRA: CCTE's DevTox GLR-Endo Assay Evaluation of Brachyury (BRA) Protein Expression, Deisenroth Lab (AID 2284417; active = hit-call score of the fitted dose curve at least 0.9, where 1 is the maximum; inactive = score below 0.9). Put shortly: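 Endpoint is the fraction of BRA reporter-positive cells over total nuclei, corrected by subtracting the 0.2% DMSO value. Chemicals (1 nM - 200 uM, 10 points) were dosed twice during 48 h differentiation of RUES2-GLR cells, read by imaging.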

The nature of assay [12]: CCTE_Deisenroth_DEVTOX-GLR_Endo_CellCount: Viability Assessment in CCTE's DevTox GLR-Endo Assay, Deisenroth Lab (AID 2284420; active = hit-call score of the fitted dose curve at least 0.9, where 1 is the maximum; inactive = score below 0.9). Summed up:
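Viability in differentiating RUES2-GLR cultures is scored by fluorescent nuclear counts after 48 h and two 24-hourly chemical treatments, as percent change from the 0.2% DMSO control.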

Assay [13] relates to SRY-box transcription factor 17 (SOX17) Protein Expression, Deisenroth Lab, SOX17 (gene 64321). In words: CCTE_Deisenroth_DEVTOX-GLR_Pluri_SOX17: CCTE's DevTox GLR-Pluri Assay Evaluation of SRY-box transcription factor 17 (SOX17) Protein Expression, Deisenroth Lab (AID 2284427). Summed up:
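Seed cells 24 h; differentiate 48 h, dosing at 0 and 24 h (1 nM - 200 uM); fix, stain nuclei, image 5 fields per well; count SOX17+ cells over total cells and subtract 0.2% DMSO control.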

In assay [14] the test system is SRY-box transcription factor 2 (SOX2) Protein Expression, Deisenroth Lab, SOX2 (gene 6657). In words: CCTE_Deisenroth_DEVTOX-GLR_Pluri_SOX2: CCTE's DevTox GLR-Pluri Assay Evaluation of SRY-box transcription factor 2 (SOX2) Protein Expression, Deisenroth Lab (AID 2284428; active = hit-call score of the fitted dose curve at least 0.9, where 1 is the maximum; inactive = score below 0.9). Put shortly: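 SOX2 expression frequency is scored in a human pluripotent reporter line, RUES2-GLR, exposed to chemicals twice over 48 h. Imaging-based SOX2+ cell percentage is normalized as change versus 0.2% DMSO.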

The subject of assay [15] is Brachyury (BRA) Protein Expression, Deisenroth Lab, TBXT (gene 6862). Briefly: CCTE_Deisenroth_DEVTOX-GLR_Pluri_BRA: CCTE's DevTox GLR-Pluri Assay Evaluation of Brachyury (BRA) Protein Expression, Deisenroth Lab (AID 2284429). Summed up: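 RUES2-GLR human pluripotent cells differentiated 48 hours with two chemical exposures 24 hours apart, 10-point series 1 nM–200 uM. Fixed, nuclear-stained, imaged; endpoint is percent BRA+ cells minus 0.2% DMSO control.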

Assay [16] can be described thus: CCTE_Deisenroth_DEVTOX-GLR_Pluri_CellCount: Viability Assessment in CCTE's DevTox GLR-Pluri Assay Evaluation of Total Cell Counts, Deisenroth Lab (AID 2284430; active = hit-call score of the fitted dose curve at least 0.9, where 1 is the maximum; inactive = score below 0.9). Summed up:
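RUES2-GLR human pluripotent cells, seeded 24 h, then differentiated 48 h with two chemical exposures 24 h apart; 10-point series 1 nM - 200 uM. Fixed, nuclear-stained, imaged (5 fields/well); nuclei count as % change vs 0.2% DMSO.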

A short description of assay [17]: CCTE_Harrill_HTTr_Viability_MCF7: CCTE's 6-hour Cell Viability Assessment for the High-Throughput Transcriptomics (HTTr) Platform, in MCF-7 cells cultured in DMEM + 10% fetal bovine serum, Harrill Lab (AID 2284010; active = hit-call score of the fitted dose curve at least 0.9, where 1 is the maximum; inactive = score below 0.9). Put shortly: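 Membrane integrity was scored by high-content imaging of propidium iodide dye exclusion after a 6 h exposure across an eight-point dilution series. Data were fitted bidirectionally relative to DMSO as negative control and baseline.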

Assay [18] can be described thus: CCTE_Harrill_HTTr_Apoptosis_MCF7: CCTE's 6-hour Apoptosis Assessment for the High-Throughput Transcriptomics (HTTr) Platform, in MCF-7 cells cultured in DMEM + 10% fetal bovine serum, Harrill Lab (AID 2284011; active = hit-call score of the fitted dose curve at least 0.9, where 1 is the maximum; inactive = score below 0.9). Summed up:
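Cells are dosed with test chemicals at eight concentrations and imaged 6 hours later for caspase-3/7 activity using a green fluorogenic detection reagent. Activity is fitted in both directions against DMSO controls.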

Records with an inconclusive call do not appear. The source made the active and inactive calls. Rule for the calls, unless noted: active = hit-call score of the fitted dose curve at least 0.9, where 1 is the maximum; inconclusive = response in the unintended direction; inactive = score below 0.9.

For six compounds, outcome and AC50 results are on record in PubChem BioAssay (EPA / NIEHS).

Regarding `OCCSc1ccccc1`, the compound was called inactive in assay [1], in assay [2], in assay [3], in assay [4], in [5] and in assay [6].
As to `CCc1nnc(NS(=O)(=O)c2ccc(N)cc2)s1`, the compound was classed as inactive in assay [1], in assay [2], in assay [3], in assay [4], in [7] and in assay [8].
`O=C(c1ccc(F)cc1)C1CCN(CCn2c(=O)[nH]c3ccccc3c2=O)CC1`: the result in assay [1], in assay [2], in assay [3], in assay [4], in assay [5] and in assay [8] was inactive. The result in assay [6], in [9] and in assay [16] was inactive. For the same compound, the AC50 in assay [10] is 58.8 µM (active); in assay [11] it was 70 µM (active); in assay [12], 58.4 µM (active); in [13], 100 µM (active); in assay [14] it was 19.8 µM (active); in [15], 127 µM (active).
Regarding `NC(=S)N/N=C/c1cccnc1`, the call in assay [1], in assay [2], in [3], in [4], in [5] and in assay [6] was inactive.
Consider `O=c1n(CCCN2CCN(c3cccc(Cl)c3)CC2)nc2ccccn12`, for which the result in [1], in assay [2], in assay [3], in assay [4], in [5] and in assay [8] was inactive. Also, the outcome in assay [6], in assay [17] and in assay [18] was inactive.
As for `OCC(CBr)(CBr)CBr`, the compound was called inactive in assay [1], in [2], in assay [3], in assay [4], in assay [5] and in [6].
